Records with an inconclusive call do not appear. A call without a number means that no potency is given here. Active and inactive are the calls of the source. The call rests on the fitted dose curve; in most records, active means well fitted inhibition curve with a large enough effect; inconclusive means small, poorly fitted or top-dose-only effect, or effect the other way; inactive means flat fitted curve, though single readings scatter.
What follows are compounds tested against Menin (Homo sapiens) (UniProt O00255) (assay: Confirmation of Inhibitors Targeting the Menin-MLL Interaction in MLL Related Leukemias: Confirmation in an HTRF (commercial TR-FRET) Assay using His-tagged menin and biotin-labeled MLL peptide). Conditions: His-menin / biotin-MLL peptide binding; series mostly up to 126 µM.
Chain of Menin (Homo sapiens) (O00255 whole entry, looked up): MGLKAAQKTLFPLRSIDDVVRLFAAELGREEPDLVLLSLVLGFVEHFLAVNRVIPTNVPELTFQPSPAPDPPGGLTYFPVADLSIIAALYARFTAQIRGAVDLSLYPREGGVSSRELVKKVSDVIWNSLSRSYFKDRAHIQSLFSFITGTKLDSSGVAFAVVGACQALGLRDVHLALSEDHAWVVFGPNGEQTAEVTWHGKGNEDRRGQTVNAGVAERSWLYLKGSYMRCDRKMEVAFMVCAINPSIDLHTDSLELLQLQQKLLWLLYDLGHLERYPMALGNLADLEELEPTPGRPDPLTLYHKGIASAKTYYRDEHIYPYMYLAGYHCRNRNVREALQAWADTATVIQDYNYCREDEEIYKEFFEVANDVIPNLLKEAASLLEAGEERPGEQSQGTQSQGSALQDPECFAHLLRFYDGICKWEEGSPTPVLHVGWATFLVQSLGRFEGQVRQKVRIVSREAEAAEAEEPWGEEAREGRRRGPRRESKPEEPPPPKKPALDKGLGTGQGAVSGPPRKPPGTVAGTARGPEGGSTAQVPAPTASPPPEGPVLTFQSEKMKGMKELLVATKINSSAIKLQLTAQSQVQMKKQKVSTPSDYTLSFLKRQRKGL
Source text: qHTS Assay for Inhibitors Targeting the Menin-MLL Interaction in MLL Related Leukemias
NIH Chemical Genomics Center [NCGC]
NIH Molecular Libraries Probe Centers Network [MLPCN]
Assay Submitter (PI): Jolanta Grembecka, Tomasz Cierpicki, University of Virginia
Translocations of the MLL (Mixed Lineage Leukemia) gene are frequently found in human leukemias affecting both children and adults. Fusion of MLL to one of more than 60 genes results in generation of oncogenic proteins upregulating Hox genes, which are vital to blood cell development. Patients harboring fusion of the MLL gene suffer from aggressive leukemias and respond poorly to available therapies. All of the oncogenic fusion proteins have a preserved N-terminal fragment of MLL that has been identified to interact with menin. It has been recently discovered that association with menin is critical to the leukemogenic activity of the MLL fusion oncoproteins. Selective targeting of the menin-MLL interaction could provide an attractive therapeutic approach to develop novel drugs for MLL-related leukemias. Small molecules blocking the menin-MLL interaction should reverse the oncogenic potential of MLL fusion proteins.
We have developed and optimized a fluorescence polarization-based assay for the identification of Menin-MLL inhibitors. The assay was run employing two different MLL-derived peptides. The present assay uses a 12 amino acid peptide labeled with fluorescein at its N-terminus. This peptide consists of the menin high affinity binding motif from MLL and is potently bound by menin. Another peptide with a mutated sequence, labeled with Texas Red, was used in parallel as a less stringent screen for inhibitors.
The present assay uses an alternate technology to confirm hits from the primary screen - homogeneous time resolved fluorescence (HTRF).
The Menin protein, the MLL-wild type (w.t.) derived peptide (N-terminal 12 amino acids), the MLL-derived peptide labeled with Texas Red and the MLL-w.t. peptide labeled with Fluorescein were kindly supplied by laboratory of Dr. Jolanta Grembecka, University of Virginia. All protein and peptide solutions were stored in single use aliquots at -80C. The Eu3+ Cyrptate-conjugated mouse monoclonal antibody anti-6 Histidine (Eu3+-AB) and the Streptavidin-XL665 conjugate (XL665) were purchased from Cisbio International (Bedford, MA). All antibody and XL665 conjugate solution stocks were stored in single use aliquots at -20C. The Buffer components for all assays were purchased from Sigma-Aldrich (St. Louis, MO) and Invitrogen (Carlsbad, CA).
1. HTRF reaction buffer: 50 mM Tris-HCl pH 7.5, 50 mM NaCl, 1mM DTT.
Before use, 0.05% BSA is added.
2. His6-Menin protein, MLL-w.t. labeled with biotin.
Stored in singe use aliquots at -80C.
3. MLL-w.t. unlabeled peptide as positive control: 10 uM final in HTRF buffer.
1. Prepare His6-Menin at 200 nM, MLL-w.t.-biotin at 80 nM in HTRF buffer.
2. Prepare His6-Menin at 200 nM, MLL-w.t.-biotin at 80 nM and 10 uM MLL-w.t. unlabeled mixture in HTRF buffer.
3. Dispense 10 ul per well of reagent in step 1 in columns 2, 4-24 in a black 384 well plate, dispense 10 ul per well of reagents from steps 2 in column 1. Incubate plate at ambient for 15 minutes.
4. Transfer 1 uL per well of compound to plate and incubate at ambient for 1 hr.
5. Dispense 10uL of the donor (6His-Cryptate, 3.5 nM final conc.) and acceptor (SA_XL, 10nM final conc.) complex in the HTRF buffer with 0.01% BSA. Incubate for 1h.
With `c1cc2cc(c1)C[n+]1ccc(c3ccccc31)NCc1ccc(cc1)CNc1cc[n+](c3ccccc13)C2` the Potency was 282 µM (active).
`C[N+](C)(C)CC#CCN1CCCC1=O` was tested, and the Potency was “inactive”.
For `COc1ccc(C(O)P(=O)(Oc2ccccc2)Oc2ccccc2)cc1` (stereo unspecified), the Potency was “inactive”.
`Cc1cc(C(=O)NP(=O)(N2CCOCC2)N2CCOCC2)c(C)n1C1CC1` was tested, and the Potency was “inactive”.
In the case of `C[C@@H]1CC[C@@]2(NC1)O[C@H]1C[C@H]3[C@@H]4CC=C5C[C@@H](O)CC[C@]5(C)[C@H]4CC[C@]3(C)[C@H]1[C@@H]2C`, the Potency is reported as “inactive”.
For `O=c1oc2ccccc2c(O)c1C(c1ccccn1)c1c(O)c2ccccc2oc1=O`, the Potency was “inactive”.
In the case of `OC12C3C4CC5C6C4C1C6C(C53)N2CCc1cccc(F)c1` (stereo unspecified), the Potency is reported as “inactive”.
With `COc1cc(/C=N/n2cnnc2)ccc1OC(=O)N(C)C` the Potency was “inactive”.
`CCOC(=O)Cc1csc(NC(=O)c2c(O)c3ccccc3n(CCC(C)C)c2=O)n1` was tested, and the Potency was “inactive”.
`CCCCn1c(=O)c(C(=O)Nc2ccsc2C(=O)OC)c(O)c2ccccc21` was tested, and the Potency was “inactive”.
`COc1cc(-c2ccc(-[n+]3nc(-c4ccccc4)nn3-c3ccc([N+](=O)[O-])cc3)c(OC)c2)ccc1-[n+]1nc(-c2ccccc2)nn1-c1ccc([N+](=O)[O-])cc1` was tested, and the Potency was 56.2 µM (active).
In the case of `O=C(O)CN1C(=O)CN=C(c2ccccn2)c2cc(Cl)ccc21`, the Potency is reported as “inactive”.
For `CCOP(=O)(OCC)C(NC(=O)c1ccccc1C)C(Cl)(Cl)Cl` (stereo unspecified), the Potency was “inactive”.
In the case of `O=C(Nc1ccc2ccccc2c1)c1nn(C23CC4CC(CC(C4)C2)C3)cc1Br`, the Potency is reported as “inactive”.
With `CC[C@]12C=CCN3CC[C@@]4(c5ccc(OC)cc5N(C)[C@H]4[C@@](O)(C(=O)OC)[C@@H]1OC(C)=O)C32` (stereo partly specified) the Potency was “inactive”.
With `O=C1NC(=O)C(=Cc2ccc3ccccc3c2)C(=O)N1` the Potency was “inactive”.

Reference: PubChem BioAssay AID2778 (National Center for Advancing Translational Sciences (NCATS), 2010)
Potency means the concentration at half of the fitted maximal effect.
